{"source": "paper PMC12136788", "binders": {"B1": {"name": "chr14:106116634:106116941:-|CDS|ENSG00000211941|control|control|control (ssRNA)", "RNA": "GGGAGUUCUACAGUCCGACGAUCUGGAUCCGCCAGGCUCCAGGGAAGGGGCUGGAGUGGGUUUCAUACAUUAGUAGUAGUAGUAGUUACACAAACUACGCAGACUCUGUGAAGGGCCGAUUCACCAUCUCCAGAGACAACGCCCAACAGAGGAUUGAGCAUCA"}, "B2": {"name": "ENSG00000070961:be:win_4601|3pUTR|ENSG00000070961|bound_else_gene|NA|bound_elsewhere_windowed (ssRNA)", "RNA": "GGGAGUUCUACAGUCCGACGAUCUCAGACUAUCAAACUACAAGAGAACCUUAGUCUUUUUUGUUUUUGUCUAAACAUGUUAGUUUAGUGAUGUCUUGGUGAACUGUGAGUGAACUGUAUUGAUUUUUCUAAUCUUUAGAGACCCAACAGAGGAUUGAGCAUCA"}, "B3": {"name": "ENSG00000157823:stop:overlap|stop_codon|ENSG00000157823|stop_codon|NA|stop_codon (ssRNA)", "RNA": "GGGAGUUCUACAGUCCGACGAUCUCCGCUUCUACCAGCGUUUCAAGAAAUUCAACAGCAGAUUGUUCGAGAGACUUUCCAUCUAGUCCUCAAGCGGGAUGACAACAUCUGUAACUUCUUGGAGGGUGGAAGUUUGAUUGGUGGCAACAGAGGAUUGAGCAUCA"}, "B4": {"name": "chr13:42321371:42321394:+|3pUTR|ENSG00000023516|msi1_unk|FALSE|overlapping (ssRNA)", "RNA": "GGGAGUUCUACAGUCCGACGAUCUUCUGUUUAUGGUGUAAUCAUUCUGAGGUGAGGCUUUUCUUAUUUCCUUUGCAUUUUGCUAGAGCUGUGCUGAGUUCAGCAUUUGCUUAUUUAACCACUACAUAAUGACAGACCAGUUAUCAACAGAGGAUUGAGCAUCA"}, "B5": {"name": "chr19:34469546:34469571:+|3pUTR|ENSG00000126261|msi1_unk|FALSE|overlapping (ssRNA)", "RNA": "GGGAGUUCUACAGUCCGACGAUCGUUGCCUUUUUAAUGUAAAUACCCGUAGGUAUCAUUAAUAGUUUCAAAAUAUUGUGGUUUAGUAAAGUUGAUACCUGGUUAUAAAUAUUAUGCCUUUAUUUUUGGCUAGAAGAAGAAUUACAACAGAGGAUUGAGCAUCA"}, "B6": {"name": "chr7:157269180:157269282:+|3pUTR|ENSG00000009335|unk|total|mutant (ssRNA)", "RNA": "GGGAGUUCUACAGUCCGACGAUCAUUUCCGGUUGUUUUAUGUUGAAUGUUCUAUAUCUUAUCCGUUAAUUUGUAUAUUUUAUCCGUAUUUUGGAAACCGCAUAUCUGAGACUGAAGAGAAAUUGACAAUUCACUUAUUUGUGGCAACAGAGGAUUGAGCAUCA"}, "B7": {"name": "chr7:157269180:157269282:+|3pUTR|ENSG00000009335|unk|FALSE|unique (ssRNA)", "RNA": "B6 RNA with C28U, C29A, C62U, C63A, C83U, C84A, C97U, C98A"}, "B8": {"name": "chr17:29548703:29548809:+|3pUTR|ENSG00000160551|unk|FALSE|bound_elsewhere (ssRNA)", "RNA": "GGGAGUUCUACAGUCCGACGAUCAGCACUUGUGAGUGAAAAAUCAUGUAAUUAUCUGUAAAUAUGUAGCUAACAAAUUGACCUAGUUUCUGUAUUUUUUUGUUUUUGUACUAAAGUUUAUAGGUCUGUGCCAGCUAGAGAGAACAACAGAGGAUUGAGCAUCA"}, "B9": {"name": "chr1:68475836:68475940:-|3pUTR|ENSG00000024526|unk|FALSE|unique (ssRNA)", "RNA": "GGGAGUUCUACAGUCCGACGAUCAUGCCCAGGGCCUAACUUACACUAAUUAAAUCUGAAUUUUGGGGAUGUUGUAUAGGGAUUAGUAUUUUUUUUAAUCUAGGUGAUUCCAAUAUUCAGCCAACUGUGAGAAUCAAUGGCCUACAACAGAGGAUUGAGCAUCA"}, "B10": {"name": "chr8:23844609:23844711:-|3pUTR|ENSG00000159167|msi1|FALSE|unique (ssRNA)", "RNA": "GGGAGUUCUACAGUCCGACGAUCUUUAGGGGUGUUGACACACCAGUUUUGAGUGUACUGUGCCUGGUUUGAUUUUUUUAAAGUAGUUCCUAUUUUCUAUCCCCCUUAAAGAAAAUUGCAUGAAACUAGGCUUCUGUAAUCAAUCAACAGAGGAUUGAGCAUCA"}, "B11": {"name": "chr2:65312585:65312700:-|3pUTR|ENSG00000198369|unk|FALSE|unique (ssRNA)", "RNA": "GGGAGUUCUACAGUCCGACGAUCUGGACCAGGGCUAGAAUGGGGAUUUCAGGUUUCUAUGAGCCUCCCCAUUACCCCUAAAGUAGAACAUUUUUUAAAUUGUGUUGCCACCACUUCUAAAAAUUUAGCAAUAUUAGAAUAGGACAACAGAGGAUUGAGCAUCA"}, "B12": {"name": "chr7:7573188:7573293:+|CDS|ENSG00000164654|unk|total|mutant (ssRNA)", "RNA": "GGGAGUUCUACAGUCCGACGAUCCCAUAUUUCCACGAUCGUGUUGCUUCCUUCUAUGAAGGUCAGGUUGCAAUAUGGGAUCUCCGAAAAUUUGAGAAGCCAGUUUUGACAUUGACUGAGCAACCAAAACCCUUAACAAAAGUACAACAGAGGAUUGAGCAUCA"}, "B13": {"name": "chr18:2804133:2804242:+|3pUTR|ENSG00000101596|unk|FALSE|unique (ssRNA)", "RNA": "GGGAGUUCUACAGUCCGACGAUCGGUUAAAGAGAAAUGACUUUUUAGGAACUAGACUUGAACGUAUAAUUAAUAUGUGGAACUAGUUUGCUUUUAUAAUUCAUUGUAUCAAGAAGGAGUCAUGUUUUAAAUCCAAGGCAUUGACAACAGAGGAUUGAGCAUCA"}, "B14": {"name": "chr15:67202635:67202736:-|3pUTR|ENSG00000103591|msi1|FALSE|unique (ssRNA)", "RNA": "GGGAGUUCUACAGUCCGACGAUCUGCCAAAAUUGCCCUUAUCAUGUUGGCUGCCUGACUUGUUUAUAGGGUCCCCUUAAUUUUAGUUUUUAGUAGGAGGUUAAGGAGAAAUCUUUUUUUUCCUCAGUAUAUUGUAAGAGAGUGCAACAGAGGAUUGAGCAUCA"}, "B15": {"name": "chrX:135156539:135157311:-|three_prime_utr|ENSG00000169551|control|control|control (ssRNA)", "RNA": "GGGAGUUCUACAGUCCGACGAUCUUUAUUCUGUUUAUCUUUCCUUUUAUGAGCAGUAAAGGGGCUGGUUUAACUUAAAAGGUUAGCUUAGUAAGCCUAAAUAGUAUUUUAUAUAUGACUUUUCUGGCAAAUCUAAUUGAGACACAACAGAGGAUUGAGCAUCA"}, "B16": {"name": "chr1:68475836:68475940:-|3pUTR|ENSG00000024526|unk|total|mutant (ssRNA)", "RNA": "B9 RNA with U76C, A77C, U83C, A84C, U100C, A101C"}, "B17": {"name": "chr16:785952:786377:-|CDS|ENSG00000007376|control|control|control (ssRNA)", "RNA": "GGGAGUUCUACAGUCCGACGAUCCAGUCGCUGGACCAGCUCGUGCAGGCCUUACGGGCCACCCCCGACCCUGACCCCGAGGAUAGGGGCCCCAGGCCAGGCAGCCCCUCCGCACUCCUGCCUGGGCCCGGCCGGCCUCCUCCACAACAGAGGAUUGAGCAUCA"}, "B18": {"name": "chr1:162783069:162783171:+|3pUTR|ENSG00000162733|unk|FALSE|unique (ssRNA)", "RNA": "GGGAGUUCUACAGUCCGACGAUCUGAAAGUAGUUCAAAUUUGAAUUAGAAGAAUGAAGCUAGGACUUAUUUGGAAAAGGAGAUAGAAAAAAAAUGAUCAGAAACUGUGGGGCCUUAUUACCUUUGCAGUAAGUUAUCUUCUUCCAACAGAGGAUUGAGCAUCA"}, "B19": {"name": "chr15:64957256:64957357:+|3pUTR|ENSG00000166839|msi1|FALSE|unique (ssRNA)", "RNA": "GGGAGUUCUACAGUCCGACGAUCGCUGGAAAAUUGAAACAUAAUUUCACAAUUAUUCCUUUUUCCACCUUAAAUAAUAAGAGUAGAAUACUUUCUGUGUUUUUAUCUUAUACACAUGAAUAAAUGCUAUGGCUUAUCACAGUUCAACAGAGGAUUGAGCAUCA"}, "B20": {"name": "ENSG00000114744:stop:overlap|stop_codon|ENSG00000114744|stop_codon|NA|stop_codon (ssRNA)", "RNA": "GGGAGUUCUACAGUCCGACGAUCAACAAGCAUUGGAAGAGAUGAAGACAAAUCACUGUAGGAGAGUUGUUCGCAACAUCAAGUAGUACCAGUUUUAAGGUUUUAAUUCAUUUGAAUCACUUAUGAAUUGAUGAUAUACAGCAACAACAGAGGAUUGAGCAUCA"}, "B21": {"name": "ENSG00000066855:stop:overlap|stop_codon|ENSG00000066855|stop_codon|NA|stop_codon (ssRNA)", "RNA": "GGGAGUUCUACAGUCCGACGAUCGAGUGUUGUCCCUUCCAGCUGGCUUUAUUCAGCCCCACGUGUCCAAGCAUUGUCUGGGAUAGCCUUGUAUUGGAAAACCUGGCCCAUUCUGUAAAUAAAGGCUCCACUAGAAAAGACUCGCAACAGAGGAUUGAGCAUCA"}, "B22": {"name": "chr1:184691659:184691688:-|3pUTR|ENSG00000116406|msi1_unk|FALSE|overlapping (ssRNA)", "RNA": "GGGAGUUCUACAGUCCGACGAUCCUCCAACGUUGUAAUUACAACUCUACAUUCAUUUACUUACUUGACAUACUGCCACAAAGUAGUUUUUGAGUUCAUUAAAAAUUCCAAAGGCAUUAGUUGUUUUUUUUUUUUUUAGUGUUUCAACAGAGGAUUGAGCAUCA"}}, "note": "Where a chain is given by its changes, count along the chain named. Whole data set: some 5,800 sequences, median “enrichment r” near 0.68, cut for the highest 2% near 11. For the sample, the highest values were picked, then their nearest neighbours and some sequences at random.", "data": [{"target": "T1, UNK ZnF1-6 (called full-length) (human, UniProt Q9C0B0 30-357)", "T1 sequence": "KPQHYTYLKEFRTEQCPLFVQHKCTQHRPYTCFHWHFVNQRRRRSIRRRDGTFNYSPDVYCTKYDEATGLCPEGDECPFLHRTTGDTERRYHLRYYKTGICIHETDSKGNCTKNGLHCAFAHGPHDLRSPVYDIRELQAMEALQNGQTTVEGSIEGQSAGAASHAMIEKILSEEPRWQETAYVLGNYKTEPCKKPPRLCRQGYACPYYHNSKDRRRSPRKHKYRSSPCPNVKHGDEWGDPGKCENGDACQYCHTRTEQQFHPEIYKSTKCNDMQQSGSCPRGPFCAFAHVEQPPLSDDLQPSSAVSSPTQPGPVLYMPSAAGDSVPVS", "test": "nsRBNS (natural sequence RNA bind-n-seq); RBNS binding buffer (assumed for nsRBNS): 25 mM Tris pH 7.5, 150 mM KCl, 3 mM MgCl2, 0.01% Triton X-100, 500 ug/ml BSA, 20 U/ml SUPERase-In, 4 C; UNK is unkempt and MSI1 is Musashi-1; names of the RNAs are library labels; protein concentration not given here; high values mean tight binding", "units": {"binding signal": "enrichment R"}, "values": [{"binder": "B1", "binding signal": 1.12}, {"binder": "B2", "binding signal": 2.66}, {"binder": "B3", "binding signal": 0.633}, {"binder": "B4", "binding signal": 0.605}, {"binder": "B5", "binding signal": 9.94}, {"binder": "B6", "binding signal": 0.843}, {"binder": "B7", "binding signal": 19.7}, {"binder": "B8", "binding signal": 6.33}, {"binder": "B9", "binding signal": 11.6}, {"binder": "B10", "binding signal": 0.924}, {"binder": "B11", "binding signal": 13.9}, {"binder": "B12", "binding signal": 0.291}, {"binder": "B13", "binding signal": 0.789}, {"binder": "B14", "binding signal": 15.9}, {"binder": "B15", "binding signal": 1.68}, {"binder": "B16", "binding signal": 0.698}, {"binder": "B17", "binding signal": 0.526}, {"binder": "B18", "binding signal": 1.05}, {"binder": "B19", "binding signal": 0.535}, {"binder": "B20", "binding signal": 2.3}, {"binder": "B21", "binding signal": 0.862}, {"binder": "B22", "binding signal": 8.44}]}]}
